Only some compounds are listed: those with a hit (about 8% of all), similar ones and a draw of the others.
KB-V1 MDR tox = qHTS assay for MDR1-selective chemotherapeutics: Primary screen using the drug-selected MDR subline cells KB-V1. KB-V1 MDR cells viability, CellTiter-Glo, 72 h. Potency, µM (series often up to 46.1 µM), actives largely listed as cytotoxic. 400,000 compounds, 3.4% hits; note: nearly all actives have a fitted effect of over 60% in size
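Cytotoxicity via CellTiter-Glo luminescence after 72 h compound exposure at 37 degrees C. Cells: drug-selected KB-V1 line, DMEM phenol-red free plus 10% FBS. Compounds tested at multiple concentrations; normalized data fitted to concentration-effect curves.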
HT1080 IDH1KD tx = qHTS for induction of synthetic lethality in tumor cells producing 2HG: qHTS for the HT-1080-IDH1KD cell line; HT-1080 IDH1 knockdown viability, ATP luminescence, 48 h; Potency, µM (highest dose often 46.1 µM), usual class: cytotoxic; 360,000 compounds, 2% hits; AID 686971, 2013
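In this qHTS, HT-1080 cells depleted of IDH1 are exposed for 48 h at 37 °C to compound titrations. Toxicity is scored from CellTiter-Glo luminescence, with DMSO as full viability and medium alone as none.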
HT1080NT lethal = qHTS for induction of synthetic lethality in tumor cells producing 2HG: qHTS for the HT-1080-NT fibrosarcoma cell line | HT-1080-NT fibrosarcoma viability, CellTiter-Glo ATP luminescence, 48 h | Potency, µM (series often up to 46.1 µM), most hits filed as cytotoxic | 360,000 compounds, 1.6% hits | AID 686970, 2013;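 note: NT is the 2HG producing partner of a matched IDH1 knockdown line; nearly all actives have a fitted effect of over 55% in size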
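Fibrosarcoma NT cells, 750 per well in 5% FBS RPMI, were exposed to compound for 48 hours. Viability: CellTiter-Glo luminescence.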
MCF10A rereplic = A quantitative high throughput screen for small molecules that induce DNA re-replication in MCF 10a normal breast cells. MCF 10A DNA re-replication, Hoechst nuclear intensity, 48 h. Potency, µM (series often up to 46.1 µM), usual class: activators. 350,000 compounds, 2.9% hits; note: nearly all actives have a fitted effect of over 50% in size
KB-3-1 cytotox = qHTS assay for MDR1-selective chemotherapeutics: Primary screen using the parental adenocarcinoma cell KB-3-1. KB-3-1 viability, CellTiter-Glo ATP luminescence, 72 h. Potency, µM (doses to about 46.1 µM), most hits filed as cytotoxic. 400,000 compounds, 1.4% hits. AID 1347075, 2019; note: nearly all actives have a fitted effect of over 60% in size
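Luminescent ATP read-out (CellTiter-Glo) measures survival of drug-naive KB-3-1 cells after 72 h compound exposure at 37 °C. Titration series was screened from lowest to highest concentration, with DMSO vehicle plates as background controls.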
SW480 rereplic = A quantitative high throughput screen for small molecules that induce DNA re-replication in SW480 colon adenocarcinoma cells; SW480 DNA re-replication, Hoechst DNA content imaging, 48 h; Potency, µM (highest dose often 46.1 µM), most hits filed as activators; 340,000 compounds, 1.8% hits; AID 624297, 2012; note: nearly all actives have a fitted effect of over 55% in size
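Readout is total intensity of Hoechst-stained nuclei, excited at 405 nm and collected at 500-530 nm. Compound treatment lasted 48 hr at 37 C in 5% CO2 before staining.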
A number is an active result; . = inactive; ? = inconclusive; / = no result shown; [ ] = remark or other dose. Calls come from the whole dose curve; as a rule, active = well fitted curve in the direction sought with a large enough effect; inconclusive = small, poorly fitted or top-dose-only effect, or another doubt; inactive = no such curve, though single readings can be large; an effect the other way counts as inactive or inconclusive.

SMILES | KB-V1 MDR tox | HT1080 IDH1KD tx | HT1080NT lethal | MCF10A rereplic | KB-3-1 cytotox | SW480 rereplic
CCOc1ccc(Nc2oc(-c3ccco3)nc2C#N)cc1 | . | ? | . | ? | . | .
COc1cccc2c1ncc1c(-c3ccc(C)cc3)nn(-c3cccc([N+](=O)[O-])c3)c12 | . | / | / | / | . | /
CCOc1ccc(C(=O)Nc2ccc3nn(-c4ccc(OC)c(Cl)c4)nc3c2)cc1 | . | / | / | / | . | /
COC(=O)CNC(c1ccccc1)c1cc(Br)ccc1NC(C)=O (centres undefined) | . | . | . | . | . | .
COc1ccc2oc(=O)c(C(=O)NCCc3c(C)[nH]c4c(C)cccc34)cc2c1 | ? | / | / | / | . | /
O=C(COC(=O)CC1c2ccccc2CCN1S(=O)(=O)c1ccccc1)Nc1ccccc1 (centres undefined) | ? | . | . | . | . | /
O=C(NCCCO)/C(=C/c1ccc(-c2cccc([N+](=O)[O-])c2)o1)NC(=O)c1ccccc1 | . | ? | . | . | . | .
CC(=O)Nc1nonc1-c1nnc(SCC(=O)Nc2ccc(F)cc2F)n1-c1ccccc1 | . | / | / | / | . | /
COc1ccccc1C(=O)Nc1ccc2c(c1)nc(CCNC(C)=O)n2C | . | . | . | . | . | .
CC(=O)N/C(=C/c1ccccc1)c1ccncc1 | . | / | / | / | . | /
COCCCNC(=O)CN1C(=O)/C(=C/c2ccccc2C)Sc2ccccc21 | ? | . | . | . | . | .
CCc1ccccc1NC(=O)N(C)CCc1c(C)nn(C)c1C | ? | / | / | / | . | /
Cc1ccc(-c2nc3ccccc3c(=O)n2Cc2ccccc2)cc1 | 13µM | . | . | ? | . | .
Cc1ccc(S(=O)(=O)Nc2ccccc2N2CCCCC2)cc1 | ? | ? | ? | 16µM | ? | ?
Cc1ccc(N(C(=O)Cn2nnc(-c3ccccc3)n2)C(C(=O)NC2CCCCC2)c2ccccn2)cc1C (centres undefined) | 1.2µM | . | . | ? | . | .
CC(OC(=O)c1cccc(O)c1)C(=O)N(C)Cc1ccccc1 (centres undefined) | ? | . | . | . | . | .
O=C(NC(c1ccc(Cl)cc1)c1cc(Cl)c2cccnc2c1O)c1cccnc1 (centres undefined) | ? | 3.3µM | ? | 15µM | ? | 2.6µM
O=C(Nc1ccc(S(=O)(=O)N2CCOCC2)cc1)c1cc(-c2cc(Cl)ccc2O)n[nH]1 | ? | 16µM | ? | ? | 12µM | ?
CS(=O)(=O)N1CCN(c2ccc(NC(=S)NC(=O)c3cccs3)cc2)CC1 | . | . | . | . | . | .
Cc1cc(C)c2nc(C(F)(F)F)nc(N3CCN(C(=O)c4ccco4)CC3)c2c1 | 11.6µM | . | . | ? | . | .
COc1ccc(C)c2sc(NC(=O)c3ccc(S(=O)(=O)N4CCCCC4)cc3)nc12 | ? | / | / | / | . | /
CCn1c(=N)c(C(=O)NC)cc2c(=O)n3cccc(C)c3nc21 | . | . | . | ? | . | 13µM
C/C(=N\Nc1nc(N2CCCCC2)nc(N2CCOCC2)n1)c1ccccc1O | 16µM | 18µM | ? | ? | ? | 12µM
O=c1[nH]ncc(N/N=C\c2ccncc2)c1Cl | 20.6µM | . | . | . | . | .
CCC(=O)c1ccc(OCC(=O)N(CC)CC(=O)Nc2ccccc2OC)cc1 | 16.4µM | . | . | . | . | .
SMILES | KB-V1 MDR tox | HT1080 IDH1KD tx | HT1080NT lethal | MCF10A rereplic | KB-3-1 cytotox | SW480 rereplic
COc1cc(C2CC(=O)Nc3n[nH]c(-c4ccccc4)c32)cc(OC)c1OC (centres undefined) | . | ? | ? | ? | 20.6µM | ?
Cc1cncn1CCc1nc2c3ccccc3nc(SCC(=O)Nc3ccccc3F)n2n1 | . | / | / | / | . | /
Cc1cc(NC(=O)CSc2nc3cc(Cl)ccc3o2)no1 | . | . | . | . | ? | .
C=C1C=C(C)n2ncc(C(=O)Nc3ccc(NC(C)=O)c(Cl)c3)c2N1 | . | / | / | / | ? | /
COC(=O)Nc1nc2c(s1)CCCC2 | . | . | . | . | . | .
O=[N+]([O-])c1cc(/C=N/OCc2c(Cl)cccc2Cl)ccc1N1CCOCC1 | 13µM | . | . | ? | ? | ?
CCOc1ccc(C(=S)NC2CCCCC2)cc1OC | 16µM | . | . | ? | . | .
CC(C)(C)OC(=O)N(CCc1ccccc1)Cc1ccccc1OCc1ccc(NC(=O)C2CCC2)cc1 | ? | . | . | 6.5µM | ? | ?

Screens from PubChem.
